Holding throughout (test): thermal shift delta Tm vs DMSO control; higher = stronger stabilization (binding)
What all share (conditions): 12.5 µM; protein concentration 2 µM

Test [1] has as its system LOC_OS01G57100-cb003. In a few lines:
(§1)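 Rice kinase domain constructs, made in E. coli and purified, were placed in 96-well plates at 2 μM in 19.5 μl of 100 mM potassium phosphate pH 7.5, 150 mM NaCl, 10% glycerol and 5 × SYPRO Orange, with compound in DMSO. A temperature ramp from 25°C to 95°C at 0.05°C/s was used for differential scanning fluorimetry. The melting temperature shift is a triplicate mean compared with DMSO-only protein, derived from Boltzmann fits.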

Test [2] deals with LOC_OS01G60330-cb001. In a few lines: as §1
For test [3], the system named is LOC_OS01G60700-cb002. In a few lines:
as §1

Test [4] deals with LOC_OS01G63280-cb003. In a few lines: as §1
The subject of test [5] is LOC_OS01G67340-cb003. In a few lines:
as §1

Test [6] concerns LOC_OS01G70970-cb002. Summed up: as §1
Test [7] has as its system LOC_OS02G07810-cb001. Summed up:
as §1

The test system of test [8] is LOC_OS02G08530-cb003. In a few lines:
as §1

In test [9] the test system is LOC_OS02G14120-cb001. In a few lines: as §1
The test system of test [10] is LOC_OS02G17970-cb001. In a few lines: as §1
Test [11] deals with LOC_OS02G45750-cb003. Summed up: as §1
In test [12] the test system is LOC_OS02G54510-cb004. In a few lines: as §1
Test [13] relates to LOC_OS03G04050-cb001. Summed up:
as §1

Test [14] concerns LOC_OS03G12390-cb001. Summed up: as §1
The subject of test [15] is LOC_OS03G27990-cb004. Summed up: as §1
For test [16], the system named is LOC_OS03G50450-cb001. In a few lines: as §1
For test [17], the system named is LOC_OS03G50810-cb003. In a few lines:
as §1

Test [18] deals with LOC_OS04G35114-cb001. Summed up: as §1
The subject of test [19] is T1, LOC_OS04G38480-cb003.
T1 sequence (whole entry): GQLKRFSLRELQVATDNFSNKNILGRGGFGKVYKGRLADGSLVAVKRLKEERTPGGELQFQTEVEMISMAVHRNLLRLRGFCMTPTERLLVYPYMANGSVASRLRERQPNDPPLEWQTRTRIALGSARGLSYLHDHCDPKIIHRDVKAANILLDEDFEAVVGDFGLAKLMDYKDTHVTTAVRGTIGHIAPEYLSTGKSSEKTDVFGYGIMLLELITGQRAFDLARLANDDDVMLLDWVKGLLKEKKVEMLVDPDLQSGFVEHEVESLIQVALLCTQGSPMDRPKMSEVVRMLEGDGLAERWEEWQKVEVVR
Summed up:
as §1

Test [20] has as its system T2, LOC_OS04G41100-cb001.
T2 sequence (whole entry): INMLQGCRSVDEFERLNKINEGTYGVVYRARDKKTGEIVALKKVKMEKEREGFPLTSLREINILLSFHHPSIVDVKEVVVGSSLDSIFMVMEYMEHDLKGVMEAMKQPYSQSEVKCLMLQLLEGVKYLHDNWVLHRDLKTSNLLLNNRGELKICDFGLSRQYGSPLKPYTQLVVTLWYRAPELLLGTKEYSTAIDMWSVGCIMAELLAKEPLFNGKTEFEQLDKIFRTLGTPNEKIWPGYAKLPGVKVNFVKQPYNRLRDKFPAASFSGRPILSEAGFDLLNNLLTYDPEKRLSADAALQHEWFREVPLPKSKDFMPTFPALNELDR
In a few lines:
as §1
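Further: purified Escherichia coli-expressed rice kinase domain construct.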

Turning to `c1nc2c(NC3CCCCC3)nc(Nc3ccc(N4CCOCC4)cc3)nc2[nH]1` [Reversine], the “thermal shift delta Tm” value in [1] stood at 0.27 °C; in [2], 11.7 °C; in test [3], 1.27 °C; in [4], 1.53 °C; in [5], 3.68 °C; in test [6], 7.39 °C. Further, the “thermal shift delta Tm” value is -0.13 °C in test [7]; 4.69 °C in test [8]; 7.96 °C in test [9]; 0.48 °C in test [10]; 8.28 °C in [11]; 4.92 °C in test [12]. Besides, the “thermal shift delta Tm” value worked out at 0.32 °C in test [13]; 9.58 °C in test [14]; 5.33 °C in [15]; 9.57 °C in test [16]; 5.17 °C in test [17]; 6.36 °C in test [18]. Also, the figures for the “thermal shift delta Tm” value in [19] and in test [20] were 3.21 °C and 0.65 °C, respectively.

On to `CN(C)C[C@@H]1CCn2cc(c3ccccc32)C2=C(C(=O)NC2=O)c2cn(c3ccccc23)CCO1`, for which the “thermal shift delta Tm” value in test [1] was 2.1 °C; in [2] it was 0.51 °C; in [3], 2.42 °C; in test [4], 0.43 °C; in test [5] it was 0.03 °C; in test [6], 0.53 °C. The “thermal shift delta Tm” value in [7] was 0.54 °C; in [8], 1.19 °C; in test [9], 2.29 °C; in test [10], 1.69 °C; in test [11], -0.25 °C; in [12], 0.16 °C. Moreover, the “thermal shift delta Tm” value was 0.36 °C in [13]; 0.08 °C in test [14]; 0.5 °C in test [15]; -0.45 °C in test [16]; 1.85 °C in test [17]; 6.19 °C in test [18]. The “thermal shift delta Tm” value in [19] was 2.42 °C; in test [20] it was 0.73 °C.

As for `O=C1NC(=O)/C(=C/c2ccc(-c3ccc(F)cc3O)o2)S1`, the “thermal shift delta Tm” value in [1] stood at 4.13 °C; in [2], 9.64 °C; in test [3], 1.12 °C; in test [4], 23.4 °C; in [5], 5.05 °C; in test [6] it was 4.18 °C. Besides, the “thermal shift delta Tm” value was determined as 2.79 °C in test [7]; 1.57 °C in [8]; 2.56 °C in test [9]; 1.7 °C in test [10]; 2.33 °C in [11]; 0.67 °C in [12]. Also, the “thermal shift delta Tm” value in [13] was 1.72 °C; in [14], 5.37 °C; in [15], 1.51 °C; in test [16] it was 3.59 °C; in [17], 2.55 °C; in test [18], 4.85 °C. The “thermal shift delta Tm” value in test [19] came to 4.16 °C; in test [20] it was 1.17 °C.

As to `C#Cc1cccc(Nc2ncnc3cc(OCCOC)c(OCCO)cc23)c1`, the “thermal shift delta Tm” value was 0.15 °C in [1]; 0.3 °C in test [2]; 0.24 °C in test [3]; -0.13 °C in test [4]; -0.22 °C in test [5]; 0.5 °C in test [6]. Moreover, the “thermal shift delta Tm” value in test [7] is 1.32 °C; in test [8], 1.16 °C; in test [9], 4.33 °C; in test [10], -0.01 °C; in test [11], 3.92 °C; in test [12], 0.67 °C. The “thermal shift delta Tm” value in test [13] was determined as 0.26 °C; in test [14], 2.39 °C; in [15], 0.08 °C; in test [16] it was 0.13 °C; in [17], 0.83 °C; in test [18], 6.33 °C. Also, the “thermal shift delta Tm” value in test [19] was 1.21 °C; in test [20] it was 0.13 °C.

In the case of `Cc1cc(Nc2nc(N[C@@H](C)c3ncc(F)cn3)ncc2Cl)[nH]n1`, the “thermal shift delta Tm” value is 1.57 °C in [1]; 4.82 °C in test [2]; 0.28 °C in test [3]; 1.3 °C in test [4]; -0.24 °C in test [5]; 2.3 °C in test [6]. The “thermal shift delta Tm” value in [7] came to 0.96 °C; in test [8], 2.02 °C; in test [9] it was 8.03 °C; in [10] it was 0.48 °C; in test [11], 3.59 °C; in test [12], 2.58 °C. Besides, the “thermal shift delta Tm” value in test [13] turned out to be 0.1 °C; in [14] it was 5.26 °C; in test [15], 0.82 °C; in test [16] it was 2.31 °C; in [17], 3.08 °C; in test [18], 1.86 °C. Moreover, the “thermal shift delta Tm” value came out at 2.03 °C in test [19] and 0.47 °C in [20].

With `CCOc1cc(C(=O)N2CCC(N3CCN(C)CC3)CC2)ccc1Nc1ncc2c(n1)N(C1CCCC1)c1ccccc1C(=O)N2C`, the “thermal shift delta Tm” value in test [1] was 1.18 °C; in test [2], 1.19 °C; in [3], 0.58 °C; in test [4], -0.25 °C; in test [5], 0.42 °C; in test [6] it was 0.05 °C. The “thermal shift delta Tm” value is 0.06 °C in test [7]; 0.54 °C in test [8]; -0.51 °C in test [9]; -0.43 °C in [10]; 0.51 °C in [11]; -0.24 °C in test [12]. The “thermal shift delta Tm” value in [13] was 0 °C; in test [14], -0.16 °C; in [15] it was 0.03 °C; in test [16], 0.49 °C; in [17], 0.18 °C; in test [18], 0.47 °C. Moreover, the figures for the “thermal shift delta Tm” value in [19] and in [20] were 1.8 °C and 0.13 °C, respectively.

(Values after the supplement of paper PMC9694430.)
